Experimental data published in PubChem BioAssay AID2284146 (EPA ToxCast).
Activity calls are given as the source filed them. How the source made its calls: active means hit-call score of the fitted dose curve at least 0.9, where 1 is the maximum; inactive means score below 0.9.

These compounds were tested against human Adrenoceptor alpha2A Antagonism, ADRA2A (gene 150) (UniProt P08913) (assay: ERF_TW_GPCR_hADRA2A: Eurofins (ERF) G Protein-Coupled Receptor (GPCR) Radioligand Binding LeadHunter Assay for human Adrenoceptor alpha2A Antagonism).
human Adrenoceptor alpha2A Antagonism, ADRA2A (gene 150), sequence (P08913 whole entry, looked up): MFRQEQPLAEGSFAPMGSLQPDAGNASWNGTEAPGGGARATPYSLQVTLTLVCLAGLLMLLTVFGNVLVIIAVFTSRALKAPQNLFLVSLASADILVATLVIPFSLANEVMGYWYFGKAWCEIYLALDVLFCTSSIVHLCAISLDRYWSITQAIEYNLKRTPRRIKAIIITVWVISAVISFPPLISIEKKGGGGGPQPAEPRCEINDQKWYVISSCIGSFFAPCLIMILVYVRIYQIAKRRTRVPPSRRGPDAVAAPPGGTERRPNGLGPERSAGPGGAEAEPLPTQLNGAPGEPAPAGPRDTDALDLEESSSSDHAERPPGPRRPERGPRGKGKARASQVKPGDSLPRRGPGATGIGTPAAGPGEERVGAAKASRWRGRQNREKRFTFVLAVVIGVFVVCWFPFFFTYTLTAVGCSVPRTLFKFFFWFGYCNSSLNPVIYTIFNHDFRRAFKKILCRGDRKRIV
Description: ERF_TW_GPCR_hADRA2A is a biochemical, single-readout assay that uses extracted gene-proteins in a cell-free assay. Measurements were taken 1 hour after chemical dosing in a 96-well plate. See alpha2A Human Adrenoceptor GPCR Binding (Antagonist Radioligand) Assay, Panlabs.ERF_TW_GPCR_hADRA2A is an assay component calculated from the ERF_TW_GPCR_hADRA2A assay. It is designed to measure radioligand binding using a type of binding reporter as detected by scintillation counting with radiometry technology.Data from the assay component ERF_TW_GPCR_hADRA2A was analyzed at the assay endpoint, ERF_TW_GPCR_hADRA2A, in the positive analysis fitting direction relative to DMSO as the negative control and baseline of activity. Using a type of binding reporter, loss-of-signal activity can be used to understand changes in radioligand binding as they relate to gene ADRA2A. To generalize the intended target to other relatable targets, this assay endpoint is annotated to the gpcr intended target family, where the subfamily is adrenoceptor.
Human recombinant adrenergic alpha2A receptors expressed in CHO-K1 cells are used in modified Tris-HCl buffer pH 7.4. A 2 ug aliquot is incubated with 1.5 nM [3H]Rauwolscine for 60 minutes at 25C. […] Receptors are filtered and washed, the filters are then counted to determine [3H]Rauwolscine specifically bound. […]
For `O=C(/C=C/c1ccc(O)cc1)CC(=O)/C=C/c1ccc(O)cc1`, the AC50 was 1140 nM (active).
